Where “and” joins values, the source holds several entries; their conditions need not be identical. Identical values can stand only once. Inconclusive results are not listed. Entries that show only a call come without a potency. A number with no mark means an inactive call. Calls of active or inactive are those of the source. Calls follow the shape of the dose curve; as a rule, active = well fitted cell-killing curve with a large enough effect in the repeat runs; inconclusive = weak or mixed curves, or effect the other way; inactive = no such curve, though single readings can be large or run the other way.
Assay: qHTS assay to identify small molecule agonists of the RXR signaling pathway - cell viability counter screen (AID 1159529); also: nearly all actives have a fitted effect of over 50% in size
Settings: RXR-alpha-bla HEK293T viability, CellTiter-Glo, 16 h; series mostly up to 76.8 µM
Text: National Center for Advancing Translational Sciences [NCATS]
NIH Chemical Genomics Center [NCGC]
U.S. Environmental Protection Agency [EPA]
National Institutes of Environmental Health Sciences [NIEHS]
National Toxicology Program [NTP]
U.S. Food and Drug Administration [FDA]
The Retinoid X receptor (RXR), a nuclear hormone receptor expressed in liver, spleen, placenta, epidermis, central nervous system. These receptors are able to form homo and heterodimers with other nuclear receptors and due to this heterodimerizing ability, RXR functions as master regulators producing diverse physiological effects. Three subtypes of RXR exist; alpha, beta and gamma. Retinoid X receptor alpha (RXR-alpha) has potential roles in metabolic signaling pathways, skin alopecia, dermal cysts, cardiac development, insulin sensitization etc. Therefore screening environmental chemicals on RXR-alpha signaling can be used for the studies focused on such therapeutic applications. For quantification of RXR-alpha ligands signaling, GeneBLAzer RXR alpha-UAS-bla HEK 293T (Life Technologies, Carlsbad, CA) cells containing a beta-lactamase reporter-gene under control of Retinoid X receptor-alpha response element were used to screen Tox21 10K library. The cytotoxicity of the Tox21 compound library against the RXR-alpha HEK 293T cell line was tested in parallel by measuring cell viability using CellTiter-Glo assay (Promega Corporation, Madison, WI) in the same wells.
Tox21 Assay Protocol Summary:
RXR-alpha HEK 293T cells were dispensed at 2,000 cells/6 uL of assay medium containing 2% charcoal-stripped FBS using a Multidrop Combi (ThermoFisher Scientific, Waltham, MA) dispenser. The assay was performed in black wall/clear-bottom 1536-well plates (Greiner Bio-One North America Inc. Monroe, NC). Tetraoctyl ammonium bromide was used as a positive control in the cytotoxicity screen. After the assay plates were incubated at 37 C and 5% CO2 for 5 hr, 23 nL of compounds dissolved in DMSO, positive control or DMSO only were transferred to the assay plate by a Pintool station (Kalypsys, San Diego, CA). The assay plates were incubated at 37 C and 5% CO2 for 16 hr. One uL of LiveBLAzer B/G FRET substrate (Life Technologies) was added using a Flying Reagent Dispenser (FRD) (Aurora Discovery, San Diego, CA) and the plates were incubated at room temperature for 2 hr. Fluorescence intensity (405 nm excitation, 460/530 nm emission) was measured using an Envision plate reader (PerkinElmer, Shelton, CT). For cytotoxicity, 4 uL/well of CellTiter-Glo reagent was added into the assay plates using an FRD. After 30 min incubation at room temperature, the luminescence intensity was measured using a ViewLux plate reader (PerkinElmer).
`C[C@@H](O)[C@H](N)C(=O)O` showed an activity change, negative = cytotoxicity of 1.63% [at 15.8 µM].
In the case of `O=C1CCc2cc(OCCCCc3nnnn3C3CCCCC3)ccc2N1`, the Potency is reported as “inactive”.
For `Sc1nc2ccccc2s1`, the Potency was “inactive”.
With `O=C(c1ccc(O)c(O)c1)c1ccc(O)cc1O` the Potency was “inactive”.
In the case of `CCCNCCC`, the Potency is reported as “inactive”.
With `O=C(O)[C@H](O)[C@@H](O)[C@H](O[C@@H]1O[C@H](CO)[C@H](O)[C@H](O)[C@H]1O)[C@H](O)CO` the Potency was “inactive”.
With `CCCCCc1ccc(Cl)cc1` the Potency was “inactive”.
With `CC(C)(C)NSc1nc2ccccc2s1` the Potency was “inactive”.
In the case of `CCCCOC(=O)CO`, the Potency is reported as “inactive”.
For `Cc1ccc(O)c(O)c1`, the Potency was “inactive”.
With `CN1CCN2c3ccccc3Cc3ccccc3C2C1` (stereo not given) the Potency was “inactive”.
In the case of `COCCOc1cc2cc(C(=O)NC3CCN(C(C)C)CC3)n(CC(=O)Nc3ccc(Cl)cn3)c2cn1`, the Potency is reported as “inactive”.
In the case of `CCCCCCCCCCCCCCCC[N+](C)(C)CC`, the Potency is reported as 8.74 µM (active) and 10.7 µM (active).
For `CCc1ccc(Br)cc1`, the Potency was “inactive”.
For `CN(C)CCN1CCN(c2cccc(Cl)c2)C1=O`, the Potency was “inactive”.
In the case of `Oc1ccccc1O`, the Potency is reported as “inactive”.
For `CCOC(=O)Cn1cccc1-c1nc(-c2ccc(OC)cc2)c(-c2ccc(OC)cc2)s1`, the Potency was “inactive”.
With `O=C(O)c1cc(-c2ccc(F)cc2F)ccc1O` the Potency was “inactive”.
With `Cc1nc(-c2ccc(Cl)cc2)oc1COC(C)(C)C(=O)O` the Potency was “inactive”.
In the case of `S=c1nccc[nH]1`, the Potency is reported as “inactive”.
In the case of `O=c1oc2cc(O)ccc2c2oc3cc(O)ccc3c12`, the Potency is reported as “inactive”.
For `COc1cc(S(=O)(=O)O)c(C)cc1N=Nc1c(O)ccc2cc(S(=O)(=O)O)ccc12`, the Potency was “inactive”.
In the case of `[Cu+]`, the Potency is reported as “inactive”.
With `NC(=O)c1cccc([N+](=O)[O-])c1` the Potency was “inactive”.
With `Cc1cc(C)c(/C=C2\C(=O)Nc3ccccc32)[nH]1` the Potency was “inactive”.
For `Cc1c(C)c([N+](=O)[O-])c(C(C)(C)C)c([N+](=O)[O-])c1C`, the Potency was 43.6 µM (active).
In the case of `O=C(O)c1cc(N=Nc2ccc([N+](=O)[O-])cc2)ccc1O`, the Potency is reported as “inactive”.
For `Cc1cc(-c2ccc(N=Nc3cc(S(=O)(=O)O)c4ccccc4c3N)c(C)c2)ccc1N=Nc1cc(S(=O)(=O)O)c2ccccc2c1N`, the Potency was “inactive”.
With `CC(C)CCOC(=O)/C=C/c1ccccc1` the Potency was “inactive”.
With `C=CCn1c(=O)n(CC=C)c(=O)n(CC=C)c1=O` the Potency was “inactive”.
For `Cc1ccc(C)cc1`, the Potency was “inactive”.
In the case of `CCC(C)(CCC(C)C)C(=O)[O][Sn]([CH3])([CH3])[O]C(=O)C(C)(CC)CCC(C)C` (stereo not given), the Potency is reported as “inactive”.
With `Cc1cc(=O)oc2cc(O)cc(O)c12` the Potency was “inactive”.
For `OC[C@@H](O)[C@@H](O)CO`, the Potency was “inactive”.
With `O=c1[nH]c(=O)n([C@H]2C[C@H](O)[C@@H](CO)O2)cc1F` the Potency was “inactive”.
With `ClCCl` the Potency was “inactive”.
For `Cc1ccc(N/N=c2\c(=O)cc/c(=N\Nc3ccc(S(=O)(=O)O)cc3)c2=O)c(C)c1`, the Potency was “inactive”.
For `CCCCC(CC)COC(=O)CCCCC(=O)OCc1ccccc1` (stereo not given), the Potency was “inactive”.
For `COc1cc(/C=C/c2ccccc2)oc(=O)c1`, the Potency was “inactive”.
In the case of `O=C(/C=C/c1ccccc1)OC/C=C/c1ccccc1`, the Potency is reported as “inactive”.

Source: PubChem BioAssay (Tox21)
Potency is read from the fitted curve at half-maximal effect.
